We go through 29 compounds from the supplement of paper PMC13380429.

Test [1] has as its system Vero E6 infected with SARS-CoV-2. Nature of the test: morphology score (similarity to uninfected cells); higher = more like uninfected cells. Particulars: 24 h.
For test [2] the test system is unchanged. Briefly: SARS-CoV-2 infection rate relative to infected DMSO; higher = more infection, active = 60 or less. The following applies: 24 h.

Take `OCCOc1ccc(/C(=C(/CCCl)c2ccccc2)c2ccccc2)cc1` [ospemifene] (10 µM): in test [1], the morphology score amounted to 0.19. In addition, in test [2], the SARS-CoV-2 infection rate was 97.5% (inactive).
The like results for `Cc1cccc(C)c1OCC(C)N` (stereo not drawn) [mexiletine] (10 µM) were, in that order, -0.0725 and 112% (inactive).
The like results for `c1ccc2nc(N3CCNCC3)ccc2c1` [quipazine] (10 µM) were, in that order, 0.118 and 104% (inactive).
The like results for `CCCN(CC1CC1)c1nc(C)nc(Nc2c(Cl)cc(Cl)cc2Cl)c1Cl` (10 µM) were, in that order, 0.143 and 102% (inactive).
Turning to `Oc1cc(Cl)ccc1Oc1ccc(Cl)cc1Cl` [triclosan] (10 µM), the morphology score in test [1] was 0.237. Also, in test [2], the SARS-CoV-2 infection rate was 95% (inactive).
In the same order, the values of `CNC(=N)NCCC[C@H](N)C(=O)O` [targinine] (10 µM) are 0.0428 and 106% (inactive).
The like results for `CCOC(=O)C1=C(C)NC(C)=C(C(=O)OC)C1c1cccc(Cl)c1Cl` (stereo not drawn) [felodipine] (10 µM) were, in that order, 0.224 and 112% (inactive).
In the same order, the values of `Cc1[nH]c(=O)c(C#N)cc1-c1ccncc1` [milrinone] (10 µM) are 0.236 and 93.5% (inactive).
Regarding `CC(=O)OCC(CCn1cnc2cnc(N)nc21)COC(C)=O` [famciclovir] (10 µM), in test [1], the morphology score was determined as 0.139. Besides, the SARS-CoV-2 infection rate in test [2] was 102% (inactive).
The like results for `Cn1cc(-c2ccc(S(=O)(=O)n3ccc(/C=C/C(=O)Nc4ccccc4N)c3)cc2)cn1` (10 µM) were, in that order, -0.0742 and 105% (inactive).
The like results for `CNCCC=C1c2ccccc2CCc2ccccc21` [nortriptyline] (0.833333 µM) were, in that order, -0.1 and 110% (inactive).
The compound `O[C@@H]1CCCC[C@H]1N1CCC(c2ccccc2)CC1` (racemic) [vesamicol] (10 µM) yielded a morphology score in test [1] of 0.23. In addition, the SARS-CoV-2 infection rate in test [2] was 98.5% (inactive).
The like results for `CC(=O)O[C@]1(C(C)=O)CC[C@H]2[C@@H]3C[C@H](C)C4=CC(=O)C=C[C@]4(C)[C@@]3(F)[C@@H](O)C[C@@]21C` [fluorometholone-acetate] (10 µM) were, in that order, 0.0758 and 105% (inactive).
In the same order, the values of `Clc1cccc(Cl)c1CSc1nnc(-c2cnccn2)s1` [yoda-1] (10 µM) are 0.286 and 89% (inactive).
In the same order, the values of `O=c1[nH]cnc2c1ncn2[C@H]1CC[C@@H](CO)O1` [didanosine] (10 µM) are 0.186 and 112% (inactive).
In the case of `CSc1nc2ccc3nc(NC(=O)C(c4ccccc4)c4ccccc4)sc3c2s1` (10 µM), in test [1], the morphology score was 0.0833. The SARS-CoV-2 infection rate in test [2] is 94.5% (inactive).
The like results for `CCN[C@H]1CN(CCCOC)S(=O)(=O)c2sc(S(N)(=O)=O)cc21` [brinzolamide] (10 µM) were, in that order, 0.267 and 69% (inactive).
The like results for `Cc1nnc2ccc(-c3cccc(C(F)(F)F)c3)nn12` (10 µM) were, in that order, -0.183 and 104% (inactive).
The like results for `Nc1ncnc2c1ncn2[C@@H]1O[C@H](COP(=O)(O)OP(=O)(O)OP(=O)(O)OP(=O)(O)OC[C@H]2O[C@@H](n3cnc4c(N)ncnc43)[C@H](O)[C@@H]2O)[C@@H](O)[C@H]1O` [diadenosine-tetraphosphate] (10 µM) were, in that order, 0.0713 and 108% (inactive).
`CC(=O)Nc1ccc(S(=O)(=O)c2ccc(NC(C)=O)cc2)cc1` [acedapsone] (10 µM) returned a morphology score in test [1] of 0.233. For the same compound, the SARS-CoV-2 infection rate in test [2] was 98% (inactive).
In the same order, the values of `COc1ccc(Cc2nccc3cc(OC)c(OC)cc23)cc1OC` [papaverine] (10 µM) are 0.169 and 105% (inactive).
As for `CC(C)=CCC[C@](C)(O[C@@H]1O[C@H](CO)[C@@H](O)[C@H](O)[C@H]1O)[C@H]1CC[C@]2(C)[C@@H]1[C@H](O)C[C@@H]1[C@@]3(C)CC[C@H](O[C@@H]4O[C@H](CO)[C@@H](O)[C@H](O)[C@H]4O[C@@H]4O[C@H](CO)[C@@H](O)[C@H](O)[C@H]4O)C(C)(C)[C@@H]3CC[C@]12C` [ginsenoside-RD] (10 µM), the morphology score in test [1] came to 0.0521. Besides, the SARS-CoV-2 infection rate in test [2] is 102% (inactive).
In the same order, the values of `CCCCCCCN(CC)CCC[C@@H](O)c1ccc(NS(C)(=O)=O)cc1` (racemic) [ibutilide] (10 µM) are 0.189 and 107% (inactive).
The like results for `CC(=O)SC[C@@H](C)C(=O)N1CCC[C@H]1C(=O)N[C@@H](Cc1ccccc1)C(=O)O` [alacepril] (10 µM) were, in that order, 0.171 and 108% (inactive).
The like results for `C=CCc1cc(OC)c(O)c(C(=O)NCCO)c1` [alibendol] (10 µM) were, in that order, 0.101 and 118% (inactive).
As to `O=C1NC(=O)/C(=C/c2ccc(-c3ccc(F)cc3O)o2)S1` (10 µM), in test [1], the morphology score came to 0.146. The SARS-CoV-2 infection rate in test [2] was 108% (inactive).
In the same order, the values of `CN(C)c1nc(N)c(C(=O)Nc2cccnc2)nc1Cl` (10 µM) are 0.226 and 79% (inactive).
`O=C(Nc1ccc(Oc2ccc(Cl)cn2)c(Cl)c1)c1ccccn1` (10 µM) had a morphology score in test [1] of 0.0983. In addition, the SARS-CoV-2 infection rate in test [2] is 102% (inactive).
In the same order, the values of `Cc1cc(C(N)=O)ccc1-n1c(CCC(=O)O)ccc1-c1ccc(-n2ccnc2)cc1` (10 µM) are 0.066 and 89% (inactive).
